# Test results: PubChem BioAssay (NCI)
# The panel holds about 83,000 compounds, 20% with a hit somewhere; the sample as a whole holds those more often.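 Testing used 96-well plates and a 48-hour single-concentration exposure. Example: -40 means 40% of the starting cells died.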 Unmarked numbers belong to inactive results. Calls of active or inactive are those of the source. The calls were made as follows: active = growth percent below 10; inactive = the rest.
# Key:
# Assay in all cases: NCI-60 one-dose screen, 48 h (100 = growth as untreated, 0 = no growth, -100 = all killed)
# Details in all cases: 10 µM unless noted
# T-47D breast = system: T-47D breast
# BT-549 breast = system: BT-549 breast
# MDA-MB-435 melanoma = system: MDA-MB-435 melanoma
# SW-620 colon = system: SW-620 colon
# MCF7 breast = system: MCF7 breast
# HCT-116 colon = system: HCT-116 colon
# HCC-2998 colon = system: HCC-2998 colon
# KM12 colon = system: KM12 colon
# MDA-MB-468 breast = system: MDA-MB-468 breast
Structure (SMILES),growth (T-47D breast),growth (BT-549 breast),growth (MDA-MB-435 melanoma),growth (SW-620 colon),growth (MCF7 breast),growth (HCT-116 colon),growth (HCC-2998 colon),growth (KM12 colon),growth (MDA-MB-468 breast)
O=[N+]([O-])c1cccc(-c2nnc3c(/C=C/c4ccc(F)cc4)nc4ccccc4n23)c1,74.3%,87.5%,102%,96.1%,28.4%,81.1%,105%,97.6%,0.494% (active)
COC(=O)c1c(C(=O)OC)c2ccc3c4ccccc4ccc3n2c1C(=O)OC,93.7%,113%,98.7%,111%,85.4%,97.7%,107%,103%,89.6%
O=C(Nc1nc2ccccc2s1)Nc1ccccc1Cl,68%,129%,100%,96.8%,69%,79.7%,97.3%,93.1%,97%
O=C1c2cccc3c(N4CCN(Cc5ccccc5)CC4)ccc(c23)C(=O)N1c1cccc(-c2nn(-c3ccccc3)cc2-c2nc3ccccc3s2)c1,97.6%,114%,108%,101%,88.6%,100%,127%,108%,95.7%
NS(=O)(=O)c1ccc(N2N=C(c3ccc(NC(=O)Nc4ccccc4)cc3)CC2c2ccc(Br)cc2)cc1 (stereo not given),-73.8% (active),-81.1% (active),-93.8% (active),-3.46% (active),-79.1% (active),-68.1% (active),-100% (active),-15.7% (active),-95% (active)
CN(C)c1nc(NCCNS(=O)(=O)c2ccc(C3=Nc4c(N)nc(N)nc4NC(c4ccc(Cl)cc4)C3)cc2)nc(N2CCOCC2)n1 (stereo not given),43%,35.4%,60.1%,82.8%,22.4%,30.9%,39.3%,52.9%,6.95% (active)
CCCN(CCC)S(=O)(=O)c1ccc(C(=O)O)cc1.CCCN(CCC)S(=O)(=O)c1ccc(C(=O)O)cc1.[Cl][Pt+2][Cl].[NH2-].[NH2-],26.3%,-78.8% (active),-54.6% (active),20.6%,8.34% (active),2.04% (active),-27.6% (active),17.8%,-54.3% (active)
COc1ccc(/C=C/c2nc3ccccc3n3c(-c4cccc([N+](=O)[O-])c4)nnc23)cc1,-7.62% (active),-87.5% (active),-46.5% (active),-22.3% (active),-64.5% (active),-76.2% (active),-84.5% (active),-67.3% (active),-65% (active)
Cc1nn(-c2ccccc2)c2nc(C)n(CC(=O)N/N=C/c3cccc([N+](=O)[O-])c3)c(=O)c12,77.6%,82.8%,101%,101%,85.5%,87.6%,116%,101%,93.3%
Cn1ncc2c(N)nc(Oc3ccccc3-c3ccccc3)nc21,31.9%,-1.44% (active),-38.2% (active),25.2%,9.1% (active),15.6%,62.2%,24%,-24.1% (active)
COc1ccc(-c2nc3ccc(-c4nnc(SCc5ccccc5)o4)cc3[nH]2)cc1OC,32.4%,49.7%,40%,15.9%,21.7%,8.42% (active),63.2%,61.2%,44.1%
Cn1cc(-c2cc(N)n3nc(-c4c[nH]c5ccccc45)cc3n2)c2cc(Cl)ccc21,-77.5% (active),-3.57% (active),-51.7% (active),-84.9% (active),-70.3% (active),-73.4% (active),-80% (active),-70.5% (active),-83.2% (active)
Clc1ccc(-c2nc3ccc(-c4nnc(SCc5ccccc5)o4)cc3[nH]2)cc1,7.8% (active),58.7%,62.6%,12.9%,8.62% (active),2.75% (active),39.4%,35.5%,11%
C#CCN(C)CCCOc1ccc(N(CC)C(=O)c2cc(C(C)C)c(O)cc2O)cc1Cl,10.1%,-8.72% (active),-26.1% (active),6.65% (active),0.137% (active),-3.98% (active),-78.2% (active),-9.83% (active),-46.8% (active)
COc1ccc2[nH]c(O)c(N=Nc3nc(-c4ccccc4)cs3)c2c1,0.04% (active),50.2%,39.7%,37.4%,11.6%,1.24% (active),58.6%,46.7%,-20.7% (active)
O=C(CSc1nnc(-c2ccc(-c3nc4ccc(Cl)cc4[nH]3)cc2)o1)Nc1ccc(Cl)cc1,47.5%,-9.75% (active),8.45% (active),4.33% (active),19.1%,5.5% (active),67%,18.8%,72.4%
CCOC(=O)c1ccc(NC(=S)NC(=O)c2ccc(NC(=O)C(C)C)cc2OC)cc1,-0.757% (active),-5.7% (active),33.7%,62.6%,8.31% (active),23.6%,67.9%,30.2%,3.97% (active)
COc1ccc(-c2cc(C(=O)N=Nc3c(O)[nH]c4ccc(Cl)cc34)c3ccccc3n2)cc1OC,106%,113%,119%,103%,87.8%,101%,109%,101%,98.9%
Cc1ccccc1NC(=O)c1cccc(NC(=O)CCl)c1,74.8%,39.4%,72.7%,41.7%,19.2%,27.3%,96.1%,77.3%,-0.88% (active)
COc1ccc(C2=Nc3c(N)nc(N)nc3NC(c3ccc(Oc4nc(Nc5ccc(F)cc5)nc(N(C)C)n4)c(OC)c3)C2)cc1 (stereo not given),70.3%,66.2%,81.9%,76.6%,38.8%,44.2%,80.1%,74.9%,8.9% (active)
